In PubChem BioAssay (NCATS):
Inconclusive results are not listed. A call without a number means that no potency is given here. Activity calls are given as the source filed them. Calls follow the shape of the dose curve; as a rule, active = well fitted inhibition curve with a large enough effect; inconclusive = small, poorly fitted or top-dose-only effect; inactive = flat fitted curve, though single readings scatter.

What follows are molecules tested on Zika virus NS2B-NS3 protease (assay: Primary screen GU AMC qHTS for Zika virus inhibitors (AID 1347154; also: nearly all actives have a fitted effect of over 70% in size)). Details: Zika NS2B-NS3 unlinked protease, AMC fluorogenic substrate; series mostly up to 54.1 µM.
Procedure, shortened: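 Unlinked Zika NS2B hydrophilic domain/NS3 protease domain noncovalent complex (25 nM final) in 10 mM Tris-HCl pH 8.0, 0.01% Tween 20, with AMC peptide substrate. Fluorescence (ex 340, em 450 nm) change over 15 min, room temperature; percent inhibition fitted to 4-parameter Hill equation.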

Structure (SMILES) | Potency
CC(=O)SCC(Cc1ccccc1)C(=O)NCC(=O)OCc1ccccc1 (stereo not given) | inactive
C[C@H](NC(=O)Cc1cc(F)cc(F)c1)C(=O)N[C@H](C(=O)OC(C)(C)C)c1ccccc1 | inactive
COc1ccc(Nc2nccc(NCCO)n2)cc1 | inactive
CCS(=O)(=O)Nc1ccc2[nH]c(O)c(C(=Nc3ccc(CN4CCCCC4)cc3)c3ccccc3)c2c1 | inactive
C[C@](Cc1c[nH]c2ccccc12)(NC(=O)OC1C2CC3CC(C2)CC1C3)C(=O)NC[C@H](NC(=O)CCC(=O)O)c1ccccc1 (stereo not given in full) | inactive
